# PubChem BioAssay AID1259416 (Broad Institute, 2018)
# Where “and” joins values, the source holds several entries; their conditions need not be identical. Equal entries are not always repeated. The campaign covered roughly 69,000 compounds. About 2,600 (3.8%) were called active. Rule as the data show it: active = activity change below about -70% (passing the limit was not always enough); inconclusive = no clear call, values can overlap the other calls. This excerpt belongs to a sample that is enriched for actives.
# Test: inhibitors of Toxoplasma growth in IFN-γ-primed hosts – cell-based, primary screen (AID 1259416);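 also: host cells are HeLa cells infected with Toxoplasma gondii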
# Details: Toxoplasma gondii growth in IFN-gamma-treated host cells; stronger effect = lower value; concentration not given here
row,SMILES,"activity change, negative = inhibition"
1,O=C1c2ccccc2C(=O)C1c1ccccc1,-11.2% (inactive) and 19.1% (inactive)
2,CN1C[C@@H]2C3(CCN(C(=O)Nc4ccccc4)CC3)CC[C@@]2(C(=O)N2CCCC2)C1,6.69% (inactive)
3,Cc1ccccc1-c1nc(Cn2nnc(C(=O)Nc3c(C)cccc3C)c2C)c(C)o1,-38.6% (inactive)
4,CCSCCN(C(=O)c1nnc2nc(C)cc(C)n12)C1CCCCC1,-3.21% (inactive)
5,CO[C@@H]1CCN(C(=O)c2ccnn2C)[C@H]2CN(CC3CC3)C[C@@H]12,33.7% (inactive)
6,Cn1nc(CC(=O)Nc2cccc(Cl)c2)c2ccccc2c1=O,-79% (active)
7,COCCCNC(=O)c1nc(Nc2ccc(F)cc2)c2ccccc2n1,-29% (inactive)
8,COCC(=O)N1CCC2(CC1)C(=O)N(c1cncnc1)c1ccccc12,-5.94% (inactive)
9,C[C@@H]1CCCCO[C@H](CN(C)C(=O)CCCN(C)C)[C@H](C)CN([C@@H](C)CO)C(=O)c2cc(NS(=O)(=O)c3ccc(Cl)cc3)ccc2O1,-84.8% (active)
10,O=C(NCc1cccc(Br)c1)c1nc(Nc2ccc(F)cc2)c2ccccc2n1,-65.9% (inactive)
11,O=C(NCc1ccc(F)cc1)c1c(O)c2cccnc2n(-c2cccc(F)c2)c1=O,-108% (active)
12,Cc1ncc(C(=O)NCCCn2ccc3ccccc32)c(C)n1,2.92% (inactive)
13,Cc1cccc(-c2nc(C)c(CCNC(=O)C(=O)Nc3cccc(Cl)c3)s2)c1,-6.82% (inactive)
14,O=S(=O)(c1ccc(Cl)c(Cl)c1)N1CCc2c([nH]c3ccccc23)C1C(F)(F)F (centres undefined),-82.6% (active)
15,O=C(C1CCN(S(=O)(=O)c2ccc3[nH]c(=O)ccc3c2)CC1)N1CCN(c2ccccc2F)CC1,27.2% (inactive)
16,COc1c(C)c2c(c(O)c1C/C=C(\C)CCC(=O)O)C(=O)OC2,-91.9% (active)
17,N#Cc1ccccc1SCc1ccccc1,27% (inactive)
18,CN(n1cnc2ccccc2c1=O)S(=O)(=O)c1cc(Cl)sc1Cl,-76.6% (active)
19,Clc1cccc(-c2nnc(-c3nc(NC4CCCC4)c4ccccc4n3)o2)c1,-77.4% (active)
20,Cc1cc(CNC(=O)c2cccc(C3CCNC3)c2)ccc1F (centres undefined),-1.39% (inactive)
21,Cc1cnn(Cc2nc(-c3ccc(NC(=O)c4ccsc4)cc3)oc2C)c1,-40.9% (inactive)
22,COc1ncc(-c2cccc(C(C)N3CCCC3)c2)c(OC)n1 (centres undefined),-10.7% (inactive)
23,Cc1cccc(C)c1NC(=O)c1nnn(Cc2nc(-c3ccccc3)oc2C)c1C,-62.3% (inactive)

row,SMILES,"activity change, negative = inhibition"
1,COCC1c2nnn(CC3CC3)c2CCN1C(=O)N(C)C (centres undefined),-2.44% (inactive)
2,Cc1cc(-c2cccc(O)c2)nc(-c2ccccc2O)n1,-20% (inactive)
3,Cc1cc(NC(=O)CC2CCCCC2)n(-c2ncnc3c2cnn3-c2ccc(Cl)cc2)n1,16.1% (inactive)
4,CN(CCCC1CCCO1)Cc1ncc[nH]1 (centres undefined),-1.64% (inactive)
5,c1cnc2c(-c3cc(N4CCOCC4)ncn3)cccc2c1,12.9% (inactive)
6,O=C(CSc1nc2ccc(N3C(=O)c4ccccc4C3=O)cc2s1)N1CCOCC1,1.26% (inactive)
7,CC(=O)Nc1ccc(Nc2nc(-c3nnc(-c4cccc(C)c4)o3)nc3ccccc23)cc1,494% (inactive)
8,Cc1cccc(Nc2nc(C(=O)Nc3cccc(Cl)c3C)nc3ccccc23)c1,-75.4% (active)
9,CCOC(=O)c1oc2ccc(S(=O)(=O)Nc3ccc4[nH]c(=O)[nH]c4c3)cc2c1C,75.3% (inactive)
10,CC(=O)N1CC(=O)N(c2cnn(C)c2)CC12CCN(C(=O)c1cnc(C)cn1)C2 (centres undefined),8.89% (inactive)
11,O=C(CCc1nc(-c2ccccn2)no1)N1CCC(CCc2ccccc2F)CC1,18.8% (inactive)
12,CSc1nnc(SC)n1CCNC(=O)Nc1cccc(Cl)c1,-80.6% (active)
13,COc1ccccc1CN1[C@@H]2CNC[C@H]1C2c1ccc(-c2cccc(C#N)c2)cc1 (some centres undefined),-25.9% (inactive) and -32% (inactive)
14,Cc1oc(-c2cccc(Oc3ccccc3)c2)nc1CN1[C@@H]2CC[C@H]1CNC(=O)C2,-8.53% (inactive)
15,CCS(=O)(=O)N1CCC2(CC1)Nc1ccc(C)c(C)c1-n1cccc12,28% (inactive)
16,CCc1nc(CN2CCC3(CC2)C(=O)N(CCc2ccccc2)C(=O)N3C)c(C)[nH]1,-3.85% (inactive)
17,COCCN1C(=O)CCc2cc(NC(=O)CC(C)(C)C)ccc21,3.59% (inactive)
18,Cc1noc(C[C@H]2C[C@@H]3CN(C(=O)c4ccco4)C[C@H]3O2)n1,-25% (inactive)
19,CN(C)C(=O)C[C@]12COC[C@H]1CN(Cc1ccc3ccccc3n1)C2,-5.46% (inactive)
20,O=C(Nc1ccc(OCc2ccccc2)cc1)OCC1CN(Cc2ccccc2)CCO1 (centres undefined),-88.7% (active)
21,O=C(Nc1ccc(F)cc1F)N1CCCN(CCOc2ccccc2)CC1,8.95% (inactive)
22,O=C(c1ccoc1)N1CCCn2c(nc(CN3CCCC3)cc2=O)C1,-0.164% (inactive)
23,CCc1cn[nH]c1C1CCN(C(=O)C2COc3c(cccc3OC)C2)CC1 (centres undefined),-0.504% (inactive)

row,SMILES,"activity change, negative = inhibition"
1,CCc1ccccc1NC(=O)c1nnn(Cc2nc(-c3ccccc3C)oc2C)c1C,-107% (active)
2,CCCCc1c(O)cc(-c2ccccc2)n(Cc2ccccc2)c1=O,-76.1% (active)
3,Cc1ccc(-c2nc3c(s2)CN(C(=O)Nc2ccc(C)cc2C)CC3)cc1,210% (inactive)
4,CC(C)n1cnc2c(N3CCOCC3)nc(C3CCN(Cc4cccnc4)CC3)cc21,1.27% (inactive)
5,CN(Cc1nc(-c2ccncc2)no1)C(=O)c1cc2ccccc2s1,-2.68% (inactive)
6,O=C(Nc1ccccc1Oc1ccc(F)cc1)C1CC(=O)N(Cc2cccnc2)C1 (centres undefined),18.8% (inactive)
7,CN1C(=O)CCc2cc(C(=O)NC3CCCC3)ccc21,9.57% (inactive)
8,C[C@@H]1CCCCO[C@@H](CN(C)S(=O)(=O)c2ccccc2)[C@H](C)CN([C@H](C)CO)C(=O)c2cc(NC(=O)Nc3ccc4c(c3)OCO4)ccc2O1,-79.4% (active)
9,CC1=NOC(C)(CNC(=O)c2csc(-c3cccs3)n2)C1 (centres undefined),-3.52% (inactive)
10,O=C(NCc1ccccc1F)c1c(O)c2cccnc2n(-c2cccc(F)c2)c1=O,-102% (active)
11,Cc1ccc(-c2cc(C(=O)Nc3ccc4c(c3)N(S(C)(=O)=O)CCC4)[nH]n2)cc1,-78.5% (active)
12,N#C[C@H]1N[C@H](CO)[C@H]1c1ccc(-c2cccc(F)c2)cc1,17.8% (inactive)
13,Cc1ccc(C(=O)N2CC[C@H]3[C@@H]2CCN3c2nncs2)o1,17.4% (inactive)
14,Cc1nc(N2CCCC2)nc2c1CCN(C(=O)Nc1ccccc1F)CC2,-2.86% (inactive)
15,CS(=O)(=O)N1CCCC1c1cccc(Nc2nccs2)n1 (centres undefined),-21.8% (inactive)
16,Cc1ccsc1CN(CCCN1CCOCC1)CC1=Cc2ccccc2OC1,97.9% (inactive)
17,O=C(CCc1ccco1)N1CCc2onc(-c3ccc(C(F)(F)F)cc3)c2C1,9.55% (inactive)
18,Cc1ccsc1C(=O)Nc1ccc(-c2nc(Cn3cccn3)c(C)o2)cc1,-12.6% (inactive)
19,COc1ccc(CCCOC(Cn2ccnc2)c2ccc(OC)cc2)cc1 (centres undefined),-83.3% (active)
20,Cn1c(=O)c2nc(-c3ccc(I)cc3)oc2c2ccccc21,-20.4% (inactive)
21,COc1cccc(-c2nc(C)c(-c3ccc(SCc4ccccc4)nn3)s2)c1,-15.2% (inactive)
22,CN(Cc1ccn[nH]1)C(=O)c1coc(COc2cccc(F)c2F)n1,6.91% (inactive)
23,CN(Cc1ccoc1)c1nc(-c2cccnc2)nc2c1cnn2C,-58.5% (inactive)

row,SMILES,"activity change, negative = inhibition"
1,CC(=O)N1C[C@@H]2[C@H](c3ccccc31)[C@H](CO)N2Cc1ccc(Cl)cc1,2.64% (inactive)
2,CCN(CC)Cc1cnc2n1CCN(Cc1csc(C)n1)CC2,4.3% (inactive)
3,Cc1ccc(C(=O)N2CCC3(CC2)C(=O)N(C)CCN3CC2CC2)cn1,1.05% (inactive)
4,C=CCn1cc(-c2c(-c3ccccc3)ncn2CCc2ccccn2)cn1,-1.4% (inactive)
5,COCc1ncc(CN2CCC(Cc3cccc(C(=O)O)c3)C2)cn1 (centres undefined),3.4% (inactive)
6,Cc1noc(C)c1S(=O)(=O)Nc1cccc2c1O[C@H](CN(C)Cc1ccc(C(F)(F)F)cc1)[C@H](C)CN([C@@H](C)CO)C2=O,25.4% (inactive)
7,Cc1ccc(-c2ccccc2-n2cnnc2)o1,-6.57% (inactive)
8,COc1cccc(-c2cccc3[nH]ccc23)n1,35.3% (inactive)
9,O=S(=O)(c1ccc(Cl)c(Cl)c1)N1CCC2(CC1)Nc1ccccc1-n1cccc12,43% (inactive)
10,O=C(c1nc2sccn2c1CN1CCC(c2ccccc2Cl)C1)N1CCCCC1 (centres undefined),1.45% (inactive)
11,CCc1cc(CN2CCCC2c2nc3ccc(C)cc3[nH]2)on1 (centres undefined),9.45% (inactive)
12,COc1ccc(-c2nc(C)c(CCNS(=O)(=O)c3ccccc3)s2)cc1OC,132% (inactive)
13,O=C1c2cc(OCCN3CCCCC3)ccc2-c2ccc(OCCN3CCCCC3)cc21,-90% (active)
14,COc1ccc(-c2nc(Nc3ccc(C(C)C)cc3)c3ccccc3n2)cc1,-22% (inactive)
15,Cc1nnsc1CNC(=O)CC1CCc2ccccc21 (centres undefined),-7.08% (inactive)
16,Cc1ccc(C2c3[nH]c4ccccc4c3CCN2C(=O)c2cccc(C)c2)cc1 (centres undefined),226% (inactive)
17,COc1ccccc1CCC(=O)N1CCC2(CC1)Nc1cccnc1NC2=NC(C)(C)C,74.7% (inactive)
18,CO[C@@H]1CN(C)C(=O)c2ccc(NS(C)(=O)=O)cc2OC[C@@H](C)N(CC2CC2)C[C@@H]1C,-56.4% (inactive)
19,C=CCN(Cc1ccc(C)s1)C(=O)c1ccc(-c2nnn(C)n2)cc1,-2.73% (inactive)
20,COCCN1CCO[C@@H]2CN(Cc3ccccc3F)C[C@@H]2C1,-4.47% (inactive)
